Results published in PubChem BioAssay AID1671190 (National Center for Advancing Translational Sciences (NCATS), 2021).
The whole screen tested about 580,000 compounds, of which about 6,100 (1.1%) were called active. Roughly 15% stayed inconclusive and do not appear here. The call rests on the fitted dose curve; in most records, active means well fitted inhibition curve with a large enough effect; inconclusive means small, poorly fitted or top-dose-only effect, or another doubt; inactive means no such curve, though single readings can be large or run the other way. The full list was thinned out, with actives kept by preference.

target: Polyunsaturated fatty acid lipoxygenase ALOX12 (Homo sapiens) (UniProt P18054); experiment: Primary qHTS assay for inhibitors of human arachidonate 12S-lipoxygenase (ALOX12): Round 2; conditions: purified 12hLO, xylenol orange hydroperoxide absorbance; series mostly up to 108 µM
Sequence (P18054 whole entry, looked up): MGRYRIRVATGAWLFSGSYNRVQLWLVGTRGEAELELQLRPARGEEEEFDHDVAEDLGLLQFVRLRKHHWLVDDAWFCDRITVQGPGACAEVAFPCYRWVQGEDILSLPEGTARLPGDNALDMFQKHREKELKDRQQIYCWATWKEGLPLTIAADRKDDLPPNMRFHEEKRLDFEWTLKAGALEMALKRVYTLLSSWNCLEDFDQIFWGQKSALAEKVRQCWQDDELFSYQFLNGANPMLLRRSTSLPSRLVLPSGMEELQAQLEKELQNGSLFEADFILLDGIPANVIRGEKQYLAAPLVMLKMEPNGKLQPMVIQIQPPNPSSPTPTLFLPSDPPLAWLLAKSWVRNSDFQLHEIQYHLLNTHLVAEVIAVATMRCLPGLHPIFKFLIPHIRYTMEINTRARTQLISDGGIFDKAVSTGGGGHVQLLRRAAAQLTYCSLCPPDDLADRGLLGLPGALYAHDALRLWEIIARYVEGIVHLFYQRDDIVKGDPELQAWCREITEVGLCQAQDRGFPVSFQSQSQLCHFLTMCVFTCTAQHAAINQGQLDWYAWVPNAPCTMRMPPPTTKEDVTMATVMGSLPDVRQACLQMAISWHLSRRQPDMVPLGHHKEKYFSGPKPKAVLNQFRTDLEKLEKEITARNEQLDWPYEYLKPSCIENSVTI
Outline: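 Hydroperoxide product was detected by ferrous iron/xylenol orange as the 573 to 405 nm absorbance ratio. Arachidonic acid at 40 uM (final) was turned over for 30 min at room temperature by 150 nM human 12hLO, pH 7.0 Hepes buffer, after 15 min compound preincubation.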
On the % scale 0 is the no-effect control and ±100 the full control effect; potency means the concentration at half of the fitted maximal effect.

Potency, active:
O=C1C(Cl)=C(Oc2ccccc2)C(=O)c2ccccc21 11.2 µM
Cc1[nH]n(C)c(=O)c1N=Nc1ccc(S(C)(=O)=O)cc1 6.31 µM
CC1(C)[C@H](O[C@H]2O[C@H](C(=O)O)[C@@H](O)[C@H](O)[C@H]2O[C@@H]2O[C@H](C(=O)O)[C@@H](O)[C@H](O)[C@H]2O)CC[C@@]2(C)[C@H]1CC[C@]1(C)[C@H]2C(=O)C=C2[C@H]3C[C@@](C)(C(=O)O)CC[C@]3(C)CC[C@]21C 8.63 µM
O=C(c1ccccc1F)N1CCC(c2nn(-c3ccc(Cl)cc3)c(=O)[nH]2)CC1 31.6 µM
NNc1nc2c(Cl)cccc2s1 17.8 µM
CCOC(=O)c1sc(NC(=O)CSc2nc(C)cc(C(F)(F)F)n2)c(C#N)c1C 20 µM
CCOc1ccc2[nH]c(=S)sc2c1 35.5 µM
CCc1ccc(-n2ccc3nc(N4CCc5ccccc5C4)ncc3c2=O)cc1 39.8 µM
N#Cc1ccc(OCC(=O)Nc2nc(-c3ccccn3)cs2)cc1 17.8 µM
Cn1c(-c2sccc2OCc2cccc(C(F)(F)F)c2)n[nH]c1=S 28.2 µM
C=CCOc1cccc(C2C(C(=O)c3ccc(C)o3)=C(O)C(=O)N2c2nnc(C)s2)c1 (stereo not drawn) 39.8 µM
O=C(NS(=O)(=O)c1cccs1)[C@H]1O[C@@H](n2ccc(=O)[nH]c2=O)[C@H](O)[C@@H]1O 31.6 µM
CC(=O)C1=C(O)C(=O)N(c2ccc(Br)cc2)C1c1ccc([N+](=O)[O-])cc1 (stereo not drawn) 31.6 µM
CNC(=O)c1ccc(NC(=O)CCn2c(=O)oc3cc(S(=O)(=O)N4CCCC4)ccc32)cc1 35.5 µM
C=CC(=O)c1ccc2ccccc2c1 17.8 µM
S=C(NCCCc1cnc[nH]1)NCCCN(Cc1ccc(Cl)c(Cl)c1)c1ccc(Br)cn1 22.4 µM
COc1ccc(C2C3=C(CCCC3=O)N(CC(=O)O)C3=C2C(=O)CCC3)cc1 10 µM

Potency, inactive:
CCN(CC)CCC(=O)Nc1c(C(=O)OC)[nH]c2ccccc12
COC(=O)c1nc(-c2ccc(F)cc2)no1
COc1cccc(CN2CCCN(Cc3ccncc3)C(c3ccccc3)CC(=O)NCC2)c1OC (stereo not drawn)
O=C(CSc1nnc(-c2ccc(Cl)cc2)o1)N1CCC(c2ccccc2)=N1
O=C(NCCc1ccc(Cl)cc1)C1CCCN1C(=O)NCc1ccccc1 (stereo not drawn)
O=C(NCc1coc(-c2cccs2)n1)C1CCCN(C(=O)c2ccc(F)cc2)C1 (stereo not drawn)
Cc1cnc(C)n1CCN
CCN1CCN(C(=O)c2cc3cc(Cl)cc(Cl)c3oc2=O)CC1
C=CCc1ccc(OCC(O)CN2CCN(Cc3ccccc3)CC2)c(OC)c1 (stereo not drawn)
COc1ccccc1CCNS(=O)(=O)c1ccc(N2C(=O)C(C)(C)CS2(=O)=O)cc1
O=C(O)c1ccc(CSc2ccc(Cl)cc2Cl)cc1
CC1=C[C@@H](CNC2CCN(C)CC2)[C@H](C(C)C)C[C@H]1Cc1nc2ccccc2[nH]1
CCN(CC)C(=O)[C@@H]1CCC[C@@H](NS(C)(=O)=O)CN(C)C(=O)C1
CSCC(NS(=O)(=O)c1ccc(C)cc1)C(=O)O (stereo not drawn)
COc1ccc(NC(C)=O)cc1NC(=O)c1nc(-c2ccccc2)oc1C
COc1ccc(NC(=O)[C@@H]2C[C@@H](c3cccc(C(F)(F)F)c3)N(Cc3cnn(C)c3)C2)cn1
N#Cc1cc(NCC(=O)N2CCNC2=O)ccc1Cl
Cc1[nH]c2ccccc2c1CC(=O)NCc1ccc(CN2CCCC2)cc1
C(=N\N=C(c1ccccc1)c1ccccc1)/c1cn[nH]c1-c1ccccc1
O=C(c1ccc2ncccc2c1)N1CCC2(CC1)NCCc1c2[nH]c2ccccc12
Cc1[nH]nc2c1C(c1ccccc1Br)C1=C(COC1=O)N2 (stereo not drawn)
O=S1(=O)CC(N2CCSCC2)CN1Cc1cn(Cc2cccc(Cl)c2)nn1 (stereo not drawn)
CCOc1ccc(S(=O)(=O)N2CCC(C(=O)NCc3ccccn3)CC2)cc1Cl
CN(C)C[C@@H]1CN(Cc2ccccn2)C[C@H]1NC(=O)c1cc(F)ccc1Cl
C/C(=N\NC(=O)C1CC1)C(C)C
Cc1cc(C)nc(NS(=O)(=O)c2ccc(N/C=C\C(=O)c3cccs3)cc2)n1
Cc1cc(C)c2sc(NC(=O)c3ccc(S(=O)(=O)N4CCCC4)cc3)nc2c1
CN(Cc1ccc(F)cc1F)C(=O)COc1ccc2ccc(=O)oc2c1
CCOC(=O)CN1C(=O)C(O)(CC(=O)c2cccnc2)c2ccccc21 (stereo not drawn)
CC(C)(C)c1ccc(/C=N/NC(=O)c2ccccc2)cc1
CC(C)CN1CCOC(CNC(=O)N2CCN(S(=O)(=O)c3ccc(C#N)cc3)CC2)C1 (stereo not drawn)
CC(=O)NC1(C)CN(Cc2ccc(-c3ccc4c(ccn4C)c3)s2)C1
Cc1ccc(Cl)c(OC(C)C(=O)NN)c1 (stereo not drawn)
Cc1ccc(C2C3=C(CC(C)(C)CC3=O)Nc3nc(SCCC(C)C)[nH]c(=O)c32)s1 (stereo not drawn)
CCCN(CC(F)(F)F)C(=O)c1ccc(NC(=O)NC(C)C)cc1
CCN(CC)C(=O)[C@@H](C)C1CC[C@@]2(C)Cc3sc(N)nc3[C@@H](C)[C@@H]2[C@H]1O (stereo partly drawn)
CCOC(=O)c1c(NC(=O)c2c(-c3ccccc3)noc2C)sc2c1CCC2
O=C(NCCc1ccco1)C1c2ccccc2C(=O)N(Cc2ccccc2)C12CCCC2 (stereo not drawn)
Cc1nc2nc(NCc3cc(F)cc(F)c3)[nH]n2c(=O)c1C
CCOC(=O)C(NC(=O)c1ccccc1)(OC(C)C)C(F)(F)F (stereo not drawn)
Cc1ccc(-c2csc(N(Cc3ccco3)C(=O)c3cccs3)n2)cc1
S=C(Cc1ccccc1)SC/C=C/c1ccccc1
Cc1nn2c(c1-c1ccccc1-c1ccccc1)N(C(=O)CN1CCOCC1)CCC2
COc1ccc(C(=O)/C(C#N)=C\c2ccccc2OC(F)F)cc1
CC(C)c1cccc(NC(=O)Cc2n[nH]c(=O)c3ccccc23)c1
COc1ccccc1CNc1ncnc2ccc(-c3ccc4c(c3)OCO4)cc12
CC(Sc1ccc2c(c1)OCCCO2)C(=O)O (stereo not drawn)
CCOC(=O)CSc1ncn(-c2nc(NC(C)(C)C)nc(N(C)C)n2)n1
CC(C)(C)c1ccc(C(=O)NNC(=O)C2CC2)cc1
CCC1c2nccn2CCCN1C(=O)c1ccc(Cn2cncn2)o1 (stereo not drawn)
CC(C)CCNc1nc(-c2ccc(S(=O)(=O)N3CCOCC3)cc2)cs1
CC(=O)OCC1(COC(C)=O)COCC(COC(C)=O)(COC(C)=O)C1=O
CN(C)CCNC(=O)CC1CCN(C(=O)c2nnc(C(=O)Nc3cccc(Cl)c3)s2)CC1
COCCCNC(=O)CCn1ccc2cc(S(=O)(=O)N3CCCCC3)ccc21
COc1ccc(C(=O)/C=C/c2cccc(OC(=O)C3CC3)c2)cc1
CN1CCN(C(=O)c2cccc(C(F)(F)F)c2)CC1
COc1ccc(CC(=O)Nc2ccc(-c3nc4ccccc4s3)c(C)c2)cc1
CSc1cccc(NC(=O)N[C@H]2CCN3C(=O)[C@H](Cc4ccc(F)cc4)NC(=O)[C@@H]3C2)c1
Cc1ncc(-c2ccc(S(=O)(=O)Nc3ccc(F)c(F)c3)cc2)o1
CNC(=O)NC(=O)CSc1nnc(-c2ccc(F)cc2)n1CC1CCCO1 (stereo not drawn)
N#Cc1ccccc1COC(=O)c1ccc(Br)cc1
O=c1cc(-c2ccccc2)n2c(SCc3ccccc3)nnc2[nH]1
O=C(COc1ccc(Cl)cc1Cl)NCCCNC(=O)c1cnccn1
CC(=O)NC(C(=O)NC(C)c1cccc(Cl)c1)C(C)C (stereo not drawn)
COc1nc(NCc2ccc(Cl)cc2)nc(OC)n1

Activity change, negative = inhibition, inactive:
O=C(c1ccc2c(c1)OCO2)N1CCC2(C1)C(=O)Nc1ccccc12 (stereo not drawn) 5.73% [at 6.33 µM]
